For this experiment, the target named is human CYP3A5, CYP3A5 (gene 1577) (UniProt P20815). In words: NVS_ADME_hCYP3A5: NovaScreen (NVS) CYP450-related Enzyme Activity (ADME) Assay for human CYP3A5. As for the experimental part: NVS_ADME_hCYP3A5 is a biochemical, single-readout assay that uses extracted gene-proteins in a cell-free assay. Measurements were taken 0.5 hour after chemical dosing in a 96-well plate.NVS_ADME_hCYP3A5 is one of one assay component(s) measured or calculated from the NVS_ADME_hCYP3A5 assay. It is designed to make measurements of enzyme activity, a form of enzyme reporter, as detected with fluorescence intensity signals by Fluorescence technology.Data from the assay component NVS_ADME_hCYP3A5 was analyzed into 1 assay endpoint. This assay endpoint, NVS_ADME_hCYP3A5, was analyzed in the positive analysis fitting direction relative to Acetonitrile as the negative control and baseline of activity. Using a type of enzyme reporter, loss-of-signal activity can be used to understand changes in the enzymatic activity as they relate to the gene CYP3A5. Furthermore, this assay endpoint can be referred to as a primary readout, because this assay has produced […] where this one serves a enzymatic activity function. To generalize the intended target to other relatable targets, this assay endpoint is annotated to the cyp intended target family, where the subfamily is xenobiotic metabolism. […]
human CYP3A5, CYP3A5 (gene 1577), sequence (P20815 whole entry, looked up): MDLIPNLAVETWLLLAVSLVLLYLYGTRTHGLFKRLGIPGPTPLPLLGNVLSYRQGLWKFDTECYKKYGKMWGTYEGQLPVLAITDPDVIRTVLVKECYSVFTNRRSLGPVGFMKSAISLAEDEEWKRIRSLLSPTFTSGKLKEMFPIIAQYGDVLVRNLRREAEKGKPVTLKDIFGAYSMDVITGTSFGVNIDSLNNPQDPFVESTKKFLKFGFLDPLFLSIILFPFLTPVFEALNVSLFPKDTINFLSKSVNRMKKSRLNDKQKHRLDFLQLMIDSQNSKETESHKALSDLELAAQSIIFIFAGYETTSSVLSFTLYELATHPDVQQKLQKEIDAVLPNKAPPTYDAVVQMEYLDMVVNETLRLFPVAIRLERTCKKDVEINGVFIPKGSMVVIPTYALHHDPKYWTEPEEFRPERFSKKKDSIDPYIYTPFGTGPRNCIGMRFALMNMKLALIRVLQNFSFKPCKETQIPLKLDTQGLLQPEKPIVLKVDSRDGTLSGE

Several values for one entry are separate records, joined by “and”; a condition that tells them apart may be missing. Identical values can stand only once. Activity calls are given as the source filed them. The calls were made as follows: active = hit-call score of the fitted dose curve at least 0.9, where 1 is the maximum; inactive = score below 0.9.

By AC50 is commonly meant the concentration at which the activity in the assay is half-maximal. Regarding `C#C[C@]1(O)CC[C@H]2[C@@H]3CCc4cc(O)ccc4[C@H]3CC[C@@]21C`, the AC50 is 1.84 µM (active) and 3.89 µM (active) and 1.71 µM (active).

Values taken from PubChem BioAssay AID2283109 (EPA ToxCast).
